Laboratory results from PubChem BioAssay (NCATS).
Inconclusive results are not listed. Activity calls are given as the source filed them. Calls come from the whole dose curve; as a rule, active = well fitted inhibition curve with a large enough effect; inconclusive = small, poorly fitted or top-dose-only effect; inactive = no such curve, though single readings can be large or run the other way.

Assay: BET inhibitor-based combinations targeting novel dependencies in MECOM-rearranged (r) AML: OCI-AML3 cell line (AID 2202232); note: nearly all actives have a fitted effect of over 35% in size
Conditions: CellTiter-Glo luminescence, 48 h; Potency: OCI-AML3 viability; series mostly up to 46 µM
Source text: Ecotropic viral insertion site 1 (EVI1) is located on chromosome 3q26.2 as part of the MECOM (MDS and EVI1 complex) locus. Under normal hematopoiesis, EVI1 is a regulator of hematopoietic stem cell maintenance and self-renewal and EVI1 levels decrease as the cells differentiate. In approximately 5-10% of de novo acute myeloid leukemia (AML) EVI1 is aberrantly expressed, including Chromosomal inv(3)(q21;q26.2) or t(3;3)(q21;q26.2) alterations (MECOM-r) that account for about 50% of AML with EVI1 overexpression 31. AMLs with high levels of EVI1 have a poor prognosis and an overall survival time averaging between 10-14 months. EVI1 overexpression confers resistance in leukemia cells, highlighting the need to develop new targeted therapies for EVI1 overexpressing AMLs.
Here, we performed an unbiased chemical drug screening by evaluating the single agent activity of a collection of 2,480 oncology-focused, approved and investigational drugs (NCATS Mechanism Interrogation Plates, MIPE v5.0) against a panel of seven AML cell lines. These included four MECOM-r cell-lines (AML-191, AML-194, UCSD-AML1 and HNT-34) and three non-MECOM-r AMLs (MV4-11, OCI-AML3 and SET-2). Exploiting the mechanistic redundancy built in the library, we identified target-level sensitivities in MECOM-r AML cells and relative activity as compared to other AML subtypes.
A collection of 2480 mechanistically annotated dugs (MIPE v5.0) was used to screen four 3q26.2 rearranged AML cell lines and three non-3q26.2 rearranged AML cell lines. This library purposely exploits redundancy by including multiple inhibitors of key onco-targets, while simultaneously encompassing mechanistic diversity, targeting more than 800 distinct mechanisms of action. Briefly, cells were seeded in 5 uL of growth media using a Multidrop Combi dispenser into 1536 well white polystyrene tissue culture treated plates (Corning) at a density of 500cells/well. For each cell-line, for each of the 2480 drugs in MIPE v5.0 library, an 11-point dose curve was generated via a 1536 pin-tool. Plates were incubated for 48 hr at standard incubator conditions, covered by a stainless steel gasketed lid to prevent evaporation. Cell viability was determined by luminescence based, Cell Titer Glo assay (Promega). In detail, 3 uL of Cell Titer Glo were added to each well and plates were incubated at room temperature for 15 min with a stainless-steel lid in place. Luminescence readings were taken using a Viewlux (PerkinElmer) with a 2 s exposure time per plate. Compound dose-response curves were normalized to DMSO and empty well controls on each plate. Quantitative drug activity data from dose-response curves was determined utilizing area Under the Curve (AUC) and Z-transformed AUC (Z-AUC, a mean-centering transformation applied to each individual cell-line screened).
Potency is the fitted concentration of half-maximal effect.

Row | Molecule | Potency
1 | COc1ccc2c(c1)CC[C@@H]1[C@@H]2CC[C@]2(C)[C@@H](NCCCCCCN3C(=O)C=CC3=O)CC[C@@H]12 | inactive
2 | O=C(Cc1ccccc1)Nc1nnc(CCSCCc2nnc(NC(=O)Cc3ccccc3)s2)s1 | 468 nM (active)
3 | CN(Cc1ccccc1)C(=O)c1ccc(S(=O)(=O)Nc2ccccc2)cc1 | inactive
4 | COc1ccc(S(=O)(=O)Nc2cc(-c3csc(C#N)c3)ccc2C)cc1 | 148 nM (active)
5 | Cc1c(C(=O)Nc2ccc(Oc3ccnc4[nH]cc(-c5ccccc5)c34)c(F)c2)c(=O)n(-c2ccc(F)cc2)n1C | 20900 nM (active)
6 | CCC[C@H](Nc1nc(-c2ccc(NC(=O)NCC)c(OC)c2)ncc1C)c1cccnc1 | 105 nM (active)
7 | CC(C)(C)OC(=O)Nc1ccc(-c2cc(C(=O)NCCCCCCC(=O)NO)no2)cc1 | 2630 nM (active)
8 | CN1CCCN(C(=O)c2cccc(-c3ccc(/C=C4/C(=O)Nc5ccc(Cl)cc54)o3)c2)CC1 | 6610 nM (active)
9 | Cc1c(F)ccc(C(=O)Nc2cc([N+](=O)[O-])ccc2N2CCN(C)CC2)c1Cl | inactive
10 | CCN(C(=O)c1c(O)c2c(Cl)cccc2n(C)c1=O)c1ccccc1 | 13200 nM (active)
11 | NC(=O)c1cc(F)cc2c1C(=O)N(C1CCN(C3CCC(F)(F)CC3)CC1)C2 | inactive
12 | COc1cc(=C2C=c3ccccc3=N2)[nH]/c1=C/c1[nH]c(C)cc1C | 2630 nM (active)
13 | CN1C/C=C/CCOc2cccc(c2)-c2ccnc(n2)Nc2cccc(c2)C1 | 468 nM (active)
14 | COc1ccc2[nH]c3c(c2c1)CCN[C@]31CS[C@@H]2c3c(OC(C)=O)c(C)c4c(c3[C@H](COC1=O)N1[C@@H]2[C@H]2c3c(cc(C)c(OC)c3O)C[C@@H]([C@@H]1O)N2C)OCO4 | 3.4 nM (active)
15 | C[C@@H](Oc1ccc2[nH]nc(/C=C/c3cnn(CCO)c3)c2c1)c1c(Cl)cncc1Cl | 8330 nM (active)
16 | O=C([O-])C[O-].[Pt+2] | inactive
17 | CC(C)NC(=O)C1CCC(n2c(NC(=O)c3ccc(F)cc3)nc3ccc(CN4CCC(C(C)(C)O)CC4)cc32)CC1 (stereo not given) | 3620 nM (active)
18 | Ac-PHSCN-NH2 | inactive
19 | CCN(CC)C(=S)SSC(=S)N(CC)CC | 332 nM (active)
20 | C/C=C/C/C=C/CCC(=O)[C@H]1O[C@H]1C(N)=O | 11800 nM (active)

Row | Molecule | Potency
21 | Cn1cc(C2=C(c3cn(C)c4cc([N+](=O)[O-])ccc34)C(=O)NC2=O)c2ccccc21 | 662 nM (active)
22 | N=C1S/C(=C\c2ccc(-c3ccc4c(c3)C(=O)NC4=O)o2)C(=O)N1c1ccc(Br)cc1 | inactive
23 | COc1cc(OC)cc(N2CCN(C(=O)Nc3nc4cc(F)ccc4nc3OC)CC2)c1 | 1050 nM (active)
24 | CCS(=O)(=O)Nc1ccc(Oc2ccc(F)cc2F)c(-c2cn(C)c(=O)c3[nH]ccc23)c1 | 11.8 nM (active)
25 | C=CC(=O)Nc1cccc(C)c1Nc1ncc2cc(-c3c(Cl)c(OC)cc(OC)c3Cl)ccc2n1 | 10500 nM (active)
26 | CNS(=O)(=O)c1ccc2c(c1)/C(=C/c1[nH]c3c(c1CCCN1CCN(C)CC1)CCCC3)C(=O)N2 | 18600 nM (active)
27 | COc1ncc(Nc2ncc(C(C)N3CCN(S(C)(=O)=O)CC3)cc2-c2nc(C)nc(N)n2)cc1F (stereo not given) | 662 nM (active)
28 | CCN(CC)CCNC(=O)c1c(C)[nH]c(/C=C2/C(=O)Nc3ccc(-c4csc(-c5ccccc5)n4)cc32)c1C | 18600 nM (active)
29 | CC(=O)Nc1ccc(C(=O)NC(C)(C)C)cc1 | inactive
30 | O=C(NO)c1cnc(NC2(c3ccccc3)CC2)nc1 | 5900 nM (active)
31 | CCO[C@@H]1OC(=O)C[C@@H]1NC(=O)[C@@H]1CCCN2C(=O)CC[C@H](NC(=O)c3nccc4ccccc34)C(=O)N12 | inactive
32 | Cc1cc(/C=c2/sc3nc4ccccc4n3c2=O)c(C)n1-c1ccccc1 | 14800 nM (active)
33 | Cc1nc(-c2cn3c(n2)-c2ccc(-c4cnn(C(C)(C)C(N)=O)c4)cc2OCC3)n(C(C)C)n1 | 742 nM (active)
34 | CC(=O)N[C@H]1CSSC[C@@H](C(N)=O)NC(=O)[C@H](C(C)C)NC(=O)[C@H](C)NC(=O)[C@H](Cc2cnc[nH]2)NC1=O | inactive
35 | CN(C)c1ccc(C(=O)NCCCCCCC(=O)NO)cc1 | 833 nM (active)
36 | CC[C@@]1(O)C(=O)OCc2c1cc1n(c2=O)Cc2c-1nc1cc(F)c(C)c3c1c2[C@@H](N)CC3 | 5.3 nM (active)
37 | NS(=O)(=O)c1ccc(NC(=S)N2CCN(C/C=C/c3ccccc3)CC2)cc1 | 20900 nM (active)
38 | CCC(=O)NC[C@H](Cc1ccc(OCCc2nc(-c3ccccc3)oc2C)cc1)N/C(C)=C\C(=O)c1ccc(C(F)(F)F)cc1 | 20900 nM (active)
39 | CC[C@H](CC[C@@H](C)[C@H]1CC[C@H]2[C@@H]3CC=C4C[C@@H](O)CC[C@]4(C)[C@H]3CC[C@]12C)C(C)C | inactive
40 | NC(CO)(CO)CCc1ccc(Sc2cccc(OCc3ccccc3)c2)cc1Cl | 9340 nM (active)
